Data as given in PubChem BioAssay (Tox21).
Records with an inconclusive call do not appear. Active and inactive are the calls of the source. Calls come from the whole dose curve; as a rule, active = well fitted curve in the direction sought with a large enough effect in the repeat runs; inconclusive = weak or mixed curves; inactive = no such curve, though single readings can be large; an effect the other way counts as inactive or inconclusive.

Tests used:
[1] = A CellTox Green Cytotoxicity Assay to monitor cytotoxicity in HEK293 cells - 40 hour (AID 1224871); note: nearly all actives have a fitted effect of over 45% in size
In short: (§1)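 Cytotoxicity was tracked continuously in HEK293 cells by a DNA-binding dye excluded from viable cells. Compounds were transferred in DMSO 5 h after seeding; fluorescence was recorded at intervals up to 40 h.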

[2] = A CellTox Green Cytotoxicity Assay to monitor cytotoxicity in HEK293 cells - 24 hour (AID 1224875); note: series mostly up to about 77 µM; nearly all actives have a fitted effect of over 45% in size
In short: as §1

[3] = A CellTox Green Cytotoxicity Assay to monitor cytotoxicity in HepG2 cells - 16 hour (AID 1224876); note: nearly all actives have a fitted effect of over 45% in size; note: potency is the fitted concentration of half-maximal effect
In short: (§2)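 Real-time, homogeneous cytotoxicity readout: dead-cell DNA staining by CellTox Green in HepG2 monolayers, fluorescence measured at timed intervals up to 40 h of continuous compound exposure.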

[4] = A CellTox Green Cytotoxicity Assay to monitor cytotoxicity in HepG2 cells - 24 hour (AID 1224878); note: nearly all actives have a fitted effect of over 45% in size; note: potency is the fitted concentration of half-maximal effect
In short: as §2

[5] = A CellTox Green Cytotoxicity Assay to monitor cytotoxicity in HepG2 cells - 40 hour (AID 1224879); note: nearly all actives have a fitted effect of over 40% in size; note: potency is the fitted concentration of half-maximal effect
In short: as §2

[6] = qHTS RealTime-Glo MT Cell Viability Assay in HEK293 cells - 0 hour (AID 1224880)
In short: (§3)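 Nonlytic bioluminescent viability monitoring. HEK293 at 600 cells/well with reagent; 5 h settle; compound transfer by pintool; plates held at 37 C and read at set time points.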

[7] = qHTS RealTime-Glo MT Cell Viability Assay in HEK293 cells - 16 hour (AID 1224872); note: nearly all actives have a fitted effect of over 50% in size; note: potency is the fitted concentration of half-maximal effect
In short: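 HEK293 cells seeded with NanoLuc/prosubstrate reagent, rested 5 h at 37 C, then dosed and kept at 37 C up to 40 h. Nonlytic real-time luminescence from viable cells read at 0, 8, 16, 24, 32 and 40 h.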

[8] = qHTS RealTime-Glo MT Cell Viability Assay in HepG2 cells - 8 hour (AID 1224873); note: nearly all actives have a fitted effect of over 55% in size
In short: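 HepG2 cells mixed with RealTime-Glo MT reagents (NanoLuc plus cell-permeant prosubstrate) were seeded at 600 cells/well, incubated 5 h at 37 C/5% CO2, then pinned with compounds in DMSO; nonlytic luminescence tracked viability during 40 h treatment.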

[9] = qHTS RealTime-Glo MT Cell Viability Assay in HEK293 cells - 40 hour (AID 1224874); conditions: RealTime-Glo luminescence; max response: active compounds read low; note: nearly all actives have a fitted effect of over 50% in size; note: potency is the fitted concentration of half-maximal effect
In short: as §3

[10] = qHTS RealTime-Glo MT Cell Viability Assay in HepG2 cells - 32 hour (AID 1224877); note: nearly all actives have a fitted effect of over 55% in size
In short: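 HepG2 cells (600/well) were dispensed with RealTime-Glo reagents, incubated 5 h at 37 °C, then treated with compounds in DMSO for up to 40 h. Nonlytic NanoLuc luminescence reflecting viable cells was read at each stated time point.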
% is set by controls: 0 for no effect and ±100 for the full control effect.

O[C@@H](COc1cccc2ncccc12)CN1CCN(C2c3ccccc3[C@@H]3[C@H](c4ccccc42)C3(F)F)CC1 (some centres not stated)
inactive: Potency [1] | Potency [2] | Potency [3] | Potency [4] | Potency [5] | Potency [6]

Cc1cccc(C)c1OCC(=O)N[C@@H](Cc1ccccc1)[C@@H](O)C[C@H](Cc1ccccc1)NC(=O)[C@H](C(C)C)N1CCCNC1=O
active: Potency [7] 23.9 µM | Potency [9] 23.9 µM
inactive: Potency [8] | Potency [3] | Potency [10] | Potency [4] | Potency [6]

Nc1ccc(N)c2c1C(=O)c1ccccc1C2=O
inactive: Potency [1] | Potency [2] | Potency [3] | Potency [10] | Potency [4] | Potency [5] | Potency [6]

CCCCC
inactive: Potency [7] | Potency [8] | max response [9] 0.575% | Potency [3] | Potency [10] | Potency [4]

OCc1cc(C(O)CNCCCCCCOCCCCc2ccccc2)ccc1O (configuration not stated)
inactive: Potency [8] | Potency [6]
active: Potency [9] 23.9 µM | Potency [3] 23.9 µM | Potency [4] 23.9 µM | Potency [5] 23.9 µM

CC(C)=CCC/C(C)=C/CC/C(C)=C/CO
inactive: Potency [8] | Potency [3] | Potency [10] | Potency [4] | Potency [6]
